# From PubChem BioAssay AID720509 (The Scripps Research Institute Molecular Screening Center, 2013)
# Hit rate of the full screen: of about 370,000 compounds, about 760 (0.21%) were called active. This is one part of a sample in which actives are shown more often than they occur. A number with no mark means an inactive call.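 How the source made its calls: active means inhibition above a per-campaign cutoff: mean of compounds within control limits plus 3 SD (cut at about 15% in these data); inactive means the rest.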
# Target: Fibrinogen beta chain (Homo sapiens) (UniProt P02675)
# Sequence (P02675 whole entry, looked up): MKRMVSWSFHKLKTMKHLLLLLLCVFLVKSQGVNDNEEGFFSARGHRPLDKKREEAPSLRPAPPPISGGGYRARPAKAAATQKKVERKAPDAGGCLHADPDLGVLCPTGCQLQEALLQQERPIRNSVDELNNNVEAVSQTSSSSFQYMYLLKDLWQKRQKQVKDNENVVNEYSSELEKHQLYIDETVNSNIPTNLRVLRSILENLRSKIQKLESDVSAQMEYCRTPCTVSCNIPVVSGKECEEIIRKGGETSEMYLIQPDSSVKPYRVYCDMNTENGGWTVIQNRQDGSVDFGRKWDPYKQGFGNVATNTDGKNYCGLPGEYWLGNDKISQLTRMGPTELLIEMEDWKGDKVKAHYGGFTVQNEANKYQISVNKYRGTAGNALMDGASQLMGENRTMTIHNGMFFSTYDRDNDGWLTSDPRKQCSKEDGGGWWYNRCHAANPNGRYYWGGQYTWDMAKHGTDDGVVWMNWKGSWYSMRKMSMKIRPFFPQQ
# Experiment: small molecules displacing Tn6 from DD(E) complex – biochemical, fluorescence polarization, human fibrin, Tn6 probe, primary screen (AID 720509);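 further: 0% = median of all compound wells on the plate and 100% = blocking peptide control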
# Conditions: Fibrin DD(E) TRITC-Tn6 fluorescence polarization displacement; at 8.3 µM; hits give high values
row,SMILES,inhibition
1,CCCCNC(=O)C[C@@H]1C[C@@]2(C(=O)OCC)CCC=C2N(Cc2ccco2)C1=O,3.81%
2,COc1ccc(N(CC(=O)NC2CCCCC2)S(=O)(=O)c2c(C)[nH]c(=O)[nH]c2=O)cc1,6%
3,O=C(NC1CCCCC1)c1ccc(CNc2c(N3CCOCC3)c(=O)c2=O)cc1,-6.33%
4,O=c1c2ccccc2nc2n1C(CSCc1cccc(C(F)(F)F)c1)CS2 (centres undefined),2.51%
5,O=C(CSCc1ccc([N+](=O)[O-])cc1)NCCSCc1ccccc1,2.74%
6,CC(C)(C)OC(=O)C[C@@H]1C/C=C\C[C@@H](CC(=O)N[C@@H](CO)Cc2ccccc2)C(=O)N2CCC[C@H]2COC1=O,-2.9%
7,O=C(Nc1ccc2cn[nH]c2c1)c1ccc(S(=O)(=O)N2CCOCC2)cc1,3.58%
8,Cc1cc(-c2nnc(SCC(=O)Nc3ccc(S(N)(=O)=O)cc3)n2N)n[nH]1,-3.55%
9,CCOC(=O)N1CCC(NC(=O)C(NS(=O)(=O)c2ccc3c(c2)CCN3C(=O)CC)C(C)C)CC1 (centres undefined),0.83%
10,COCCn1c(SCC(=O)Nc2ccc3c(c2)CCC3)nc2ccccc2c1=O,-3.38%
11,CCOc1cccc(-c2nnc(SCC(=O)NC3CC3)n2C)c1,6.34%
12,CN1CCN(S(=O)(=O)c2ccc(Nc3ccc(F)cc3)nc2)CC1,-3.71%
13,CCOC(=O)N1CCN(Cc2nc3cc(NC(=O)CC)ccc3n2CC)CC1,-8.37%
14,COc1ccc(C(CNC(=O)c2ccc(OCc3cscn3)cc2)N2CCCC2)cc1 (centres undefined),2.19%
15,O=C(CN1CCc2ccccc2C1)Nc1cccc(S(=O)(=O)N2CCOCC2)c1,4.91%
16,Oc1c(Cl)cc(Cl)c(Cl)c1Cc1c(O)c(Cl)cc(Cl)c1Cl,-7.14%
17,Cc1ccc(Nc2nc(CSc3nnc(-c4ccncc4)n3-c3ccccc3C)cs2)cc1,-3.59%
18,CC(CNS(=O)(=O)c1ccc(Br)cc1)CN(C)C (centres undefined),-0.63%
19,CSC1=NN(c2ccccc2)CN(c2ccccc2)N1C,-0.87%
20,COC(C/C=C/C(=O)[C@@H](C)OCc1ccccc1)OC,5.15%
21,O=C(NCc1ccccc1)c1cccc(NC(=O)C2CCCCC2)c1,3.16%
22,Cc1ccc(S(=O)(=O)NC2(C(F)(F)F)NC(=O)N(CCc3ccccc3)C2=O)cc1 (centres undefined),1.91%
23,COC(=O)C1=C(C)N(c2ccc(C)cc2)/C(=C/c2ccc(O)cc2)C1=O,1.49%

row,SMILES,inhibition
1,Nc1nc(SCC(=O)NNc2c(Cl)cc(Cl)cc2Cl)n[nH]1,8.94%
2,CN1CCN(C(=O)c2ccc(-c3cc4nc(NCc5cccnc5)n(C)c(=O)c4s3)cc2)CC1,-11.9%
3,O=C(CC(NC(=O)c1ccccc1)c1ccccc1)Nc1ccc(F)c(F)c1 (centres undefined),6.57%
4,COc1ccc(S(=O)(=O)NC2(C(F)(F)F)N=C3SCCN3C2=O)cc1 (centres undefined),3.58%
5,Cc1cc(=O)[nH]c(SCC(=O)Nc2ccc(F)cc2F)n1,-5.08%
6,COc1ccc(Nc2nc(-c3cccnc3)nc3ccccc23)cn1,15.3% (active)
7,CCCCNC(=O)c1ccccc1NC(=O)c1ccccc1N(C)S(C)(=O)=O,2.47%
8,O=C(CN1C(=O)NC2(CCCCCC2)C1=O)NCc1cccs1,-0.57%
9,Cc1c(C(=O)N(C)CCc2cnn(C)c2)oc2c(F)cccc12,3.62%
10,COc1ccccc1N(CCOc1ccccc1)S(=O)(=O)c1ccccc1,5.19%
11,COc1cc2c(cc1OC)C(C(=O)Nc1cc(C)c(OC)c(C)c1)CC(=O)N2 (centres undefined),10.8%
12,COc1ccc(CC(=O)Nc2c3c(nn2-c2cccc(Cl)c2)CS(=O)C3)cc1 (centres undefined),-10.3%
13,Cc1noc(C)c1-c1nc(CSc2ccc(Cl)cc2)no1,-2.98%
14,COc1ccc(S(=O)(=O)NC(CC(=O)NCc2ccccc2OC)c2ccco2)cc1 (centres undefined),2.08%
15,CCOCCCNC(=O)c1c[nH]c2cc(C)ccc2c1=O,-0.35%
16,Cc1cc2cc(CNC(=O)c3ccc(S(=O)(=O)N4CCOCC4)cc3)ccc2[nH]1,16% (active)
17,C=C1CCC(N(O)c2cc(C)on2)C(=C)CCC2C1CC2(C)C (centres undefined),-5.24%
18,Cc1cc2cc(CNC(=O)c3cccs3)ccc2[nH]1,-2.34%
19,CCOC(=O)C(C)Oc1cccc2c(=O)n(CC(=O)N3CCc4ccccc43)ccc12 (centres undefined),-1.79%
20,CC(C)N(c1ccccc1)c1ncnc(NCCC(=O)O)c1[N+](=O)[O-],0.23%
21,N#Cc1ccc(COC(=O)Cn2nnc(-c3ccccc3)n2)cc1,0.38%
22,Cc1cc(=O)oc(C)c1C(=O)Nc1cnc2ccccc2c1,-3.11%
23,O=C(CN1C(=O)CSC1=O)N1CCCC(Nc2ccc(F)cc2)C1 (centres undefined),-6.4%

row,SMILES,inhibition
1,Cc1ccc(C(=O)NC2CCN(C(=O)Nc3ccccc3Cl)CC2)cc1,0.49%
2,O=[N+]([O-])c1ccccc1N/N=C1\CCc2ccccc21,-1.87%
3,CC(C)CSc1nnc(-c2cccnc2)n1Cc1ccccc1,-2.2%
4,COc1cc(OC)cc(-c2c(-c3cccs3)c3cc(-c4ccc(OC)cc4F)ccc3n2C)c1,8.62%
5,CC(=O)OC(C)C[N+](C)(C)C (centres undefined),3.71%
6,C=CC(COCc1ccccc1)N(CC(=O)OC)S(=O)(=O)c1cc(Br)ccc1OC (centres undefined),-3.84%
7,Cc1nc(-c2ccc(F)cc2)c(CC(=O)N2CCN(S(=O)(=O)c3ccc(F)cc3)CC2)s1,-5.03%
8,O=C(Nc1cccc(-c2nc3ccccc3[nH]2)c1)c1ccc(C(=O)Nc2cccc(-c3nc4ccccc4[nH]3)c2)cc1,19.9% (active)
9,CC(C)c1cc(NCc2ccccn2)n2c(nc3ccccc32)c1C#N,5.58%
10,COc1ccc(C2/C=C\CN(S(=O)(=O)c3cccs3)CC(=O)N2Cc2ccc(F)cc2)cc1 (centres undefined),-0.69%
11,C[C@@H]1CN([C@H](C)CO)C(=O)CCCn2cc(nn2)CO[C@H]1CN(C)S(=O)(=O)c1ccc(Oc2ccccc2)nc1,-1.11%
12,CCC1CCCCN1S(=O)(=O)Cc1ccccc1Cl (centres undefined),-7.39%
13,CCc1nc2c(OCc3ccc(C(F)(F)F)cc3)cccn2c1N(C)C(=O)CC(C)C,3.22%
14,CCN(CC)C(=O)CC[C@@H]1CC[C@]2(CCCN(S(=O)(=O)C3CCCCC3)C2)O1,-5.4%
15,Cc1ccc2c(c1)N(CC(=O)NCCCN1CCCCC1)C(=O)c1cccnc1O2,-7.1%
16,Cc1ccc(OCCNC(=O)c2cccc(S(=O)(=O)N3CCN(Cc4ccccc4)CC3)c2)cc1,4.41%
17,CN1c2ccc(C=O)c3c(C=O)ccc(c23)N(C)C1(C)C,29.5% (active)
18,COc1cc(NC(=O)c2ccc(CNc3c(N4CCCC4)c(=O)c3=O)cc2)cc(OC)c1OC,17.7% (active)
19,CC(=O)c1ccc(OCCCC(=O)Nc2ccc(C)c(S(=O)(=O)N3CCOCC3)c2)cc1,6.11%
20,CC(C)Cc1ccc(S(=O)(=O)N2CCN(C(=O)c3ccco3)CC2)cc1,0.21%
21,COCCN(Cc1nc(-c2ccc(C(F)(F)F)cc2)no1)C(C)C,-5.72%
22,Cc1ccc(-c2nc(C)sc2CC(=O)O)cc1,16.2% (active)
23,C[C@H](CO)N1C[C@H](C)[C@@H](CN(C)Cc2ccc(-c3ccccc3)cc2)Oc2ccc(NC(=O)Cn3cnnn3)cc2C1=O,4.05%

row,SMILES,inhibition
1,COC(=O)[C@]12C[C@H](CC(=O)NCc3cccc(C(F)(F)F)c3)C(=O)N(Cc3ccc4c(c3)OCO4)C1=C[C@H](COCc1ccccc1)O[C@@H]2C,-3.35%
2,O=S(=O)(Nc1ccc(-n2cnnn2)cc1)c1ccc(Cl)cc1,-1.46%
3,Cc1oc2nc(SCC(=O)NCc3cccnc3)nc(N)c2c1C,7.93%
4,COC(=O)c1cc(=O)n(-c2c(Cl)cc(C(F)(F)F)cc2Cl)[nH]1,0.92%
5,COc1ccccc1C(=O)COC(=O)CSCC(=O)Nc1cc(C)on1,0.48%
6,COC(=O)C1CN(Cc2cn(Cc3ccc(F)cc3)nn2)CCS(=O)(=O)N1Cc1ccc(Cl)cc1 (centres undefined),10.6%
7,CC(C)CCNC(=O)CC1C(=O)N(Cc2ccccc2)C(C)c2nc3ccccc3n21 (centres undefined),5.33%
8,O=C(NCc1ccccc1)c1ccc(CNc2c(N3CCCC3)c(=O)c2=O)cc1,-2.33%
9,Cc1nnsc1C(=O)NCc1c(F)cccc1Cl,2.62%
10,CCCCNC(=O)Nc1c(C)cc(SC#N)cc1C,-1.9%
11,COc1ccc(NS(=O)(=O)c2cc3c(cc2C)N(C(C)=O)CCO3)cc1,-0.74%
12,Cc1noc(C)c1CSCC(=O)Nc1ccc(Br)cc1Cl,-5.8%
13,CN(CC(=O)Nc1ccccc1Cl)C(=O)c1ccccc1SCC(=O)N1CCCC1,-6.29%
14,O=C(C(NS(=O)(=O)c1cccc2nsnc12)c1ccccc1)N1CCN(c2ccccc2)CC1 (centres undefined),8.08%
15,COc1cccc(NC(=O)C2(C)CCN2Cc2ccccc2Cl)c1 (centres undefined),0.5%
16,COc1ccc([C@H]2OC(=O)C[C@H]2C(=O)N2CCN(c3ccccc3F)CC2)cc1OC,-0.84%
17,CC(C)Oc1cc(F)ccc1-c1cc(C(=O)Nc2cccc(Cl)c2)[nH]n1,-6.05%
18,CC(=O)N1CCCN(C2=Nc3ccccc3Sc3ccccc32)CC1,-3.1%
19,Cc1nnc2n1N=C(c1ccc3c(c1)NC(=O)CO3)CS2,0.86%
20,Cc1nnsc1S(=O)(=O)Cc1ccccc1Cl,16.3% (active)
